Compound activity from PubChem BioAssay.
PD-1 reversal: activators reversing PD-1 mediated T-cell inhibition, primary screen, luminescence, primary human CD4 T cells, PD-L1 beads. CellTiter-Glo 96 h. activation, % (concentration not given with the values). 29,000 tested, under 10 active; call rule not given here;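 also: 0% = median vehicle wells and 100% = positive control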
NOMO-1 viab: NOMO-1 AML cell viability reduction, primary screen, STK33 inhibitor project, CellTiter-Glo luminescence; NOMO-1 AML viability, 72 h; inhibition, % (test concentration not listed); hit rate 7.5% among 37,000; AID 2330, 2010; in the data active = inhibition above about 80%; inconclusive = no clear call, values can overlap the other calls
STK33 inh: STK33 kinase inhibitors, primary screen, biochemical, luminescence, ADP-Glo, MBP substrate; hit rate 0.44% among 27,000; inhibition, % at 12.5 µM; AID 2322, 2010; Serine/threonine-protein kinase 33 (Homo sapiens), Q9BYT3; in the data active = inhibition above about 20%; inconclusive = no clear call, values can overlap the other calls
Target sequence (Q9BYT3 whole entry, looked up): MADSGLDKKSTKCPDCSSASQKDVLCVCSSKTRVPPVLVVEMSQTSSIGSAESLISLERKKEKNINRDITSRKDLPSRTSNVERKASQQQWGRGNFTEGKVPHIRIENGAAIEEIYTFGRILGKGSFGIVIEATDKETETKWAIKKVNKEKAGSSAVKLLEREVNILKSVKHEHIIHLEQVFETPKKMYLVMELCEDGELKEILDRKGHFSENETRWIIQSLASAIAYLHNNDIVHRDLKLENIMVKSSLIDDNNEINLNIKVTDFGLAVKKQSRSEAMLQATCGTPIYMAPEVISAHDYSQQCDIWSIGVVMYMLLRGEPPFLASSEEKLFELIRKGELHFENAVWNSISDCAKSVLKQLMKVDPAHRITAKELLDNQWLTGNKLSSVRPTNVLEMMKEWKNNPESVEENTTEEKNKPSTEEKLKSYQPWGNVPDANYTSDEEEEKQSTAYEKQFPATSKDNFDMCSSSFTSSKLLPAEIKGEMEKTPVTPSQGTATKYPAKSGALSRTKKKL
The depositor's hits bear a star; ? = inconclusive; . = not tested or not shown; ! = a repeat was not active. Many of the other results were omitted from the sample, so hits are more common in it than they were.

SMILES	PD-1 reversal	NOMO-1 viab	STK33 inh
Cc1cccc(C)c1NC(=O)C1CC=CCC1C(=O)O (stereo not drawn)	3	2	-12
C[C@H](CO)N1C[C@H](C)[C@H](CN(C)Cc2ccc(Oc3ccccc3)cc2)Oc2ccc(NS(=O)(=O)c3ccccc3)cc2CC1=O	-1	96*	6
C[C@@H]1CN([C@@H](C)CO)C(=O)c2cc(NS(=O)(=O)c3ccccc3)ccc2O[C@@H]1CN(C)Cc1ccc(-c2ccccc2)cc1	.	115*	.
Cc1sc2nc(SCC(=O)NCC3CCCO3)n(-c3ccc(F)cc3)c(=O)c2c1C (stereo not drawn)	-2	-6	2
COC(=O)c1ccccc1NC(=O)CSc1nc(-c2cccs2)cc(C(F)(F)F)c1C#N	-1	20	0
Cc1cc(C)nc(N(C#N)CC(=O)N2c3ccccc3CCc3ccccc32)n1	0	12	-1
C[C@@H]1CCCCO[C@@H](CN(C)Cc2ccc(C(=O)Nc3ccccc3N)cc2)[C@@H](C)CN([C@H](C)CO)C(=O)c2cc(NC(=O)c3ccncc3)ccc2O1	-3	62	.
C[C@H]1CN([C@@H](C)CO)C(=O)c2cc(NC(=O)Nc3ccccc3)ccc2O[C@@H]1CN(C)Cc1ccc(Cl)c(Cl)c1	1	18	0
Cc1noc(C)c1S(=O)(=O)Nc1ccc2c(c1)C(=O)N([C@@H](C)CO)C[C@@H](C)[C@@H](CN(C)Cc1ccc(C(=O)Nc3ccccc3N)cc1)O2	-1	108*	.
O=C(CSc1nc2ccccc2c(=O)n1Cc1ccccc1)c1cc2ccccc2o1	0	-10	4
C[C@@H]1O[C@@H](O[C@H]2[C@H](O[C@H]3CC[C@@]4(C)C(CC[C@]5(C)C4CC=C4[C@@H]6CC(C)(C)CC[C@]6(C(=O)O[C@@H]6O[C@H](CO[C@@H]7O[C@H](CO)[C@@H](O)[C@H](O)[C@H]7O)[C@@H](O)[C@H](O)[C@H]6O)CC[C@]45C)[C@]3(C)CO)OC[C@H](O)[C@@H]2O)[C@H](O)[C@H](O)[C@H]1O (stereo partly drawn)	0	28	-2
COc1ccc(NC(=O)Nc2ccc3c(c2)CC(=O)N([C@H](C)CO)C[C@H](C)[C@H](CN(C)S(=O)(=O)c2ccc(F)cc2)O3)cc1	.	126*	.
COc1ccc(NC(=O)Nc2ccc3c(c2)C(=O)N([C@H](C)CO)C[C@@H](C)[C@@H](CN(C)Cc2ccc(Cl)c(Cl)c2)O3)cc1	1	98*	.
O=c1cc(-c2ccc(O)c(O)c2)oc2cc(O)cc(O)c12	.	76	78*
C[C@@H]1CN([C@H](C)CO)C(=O)Cc2cc(NC(=O)CCCCCC(=O)Nc3ccccc3N)ccc2O[C@H]1CN(C)Cc1ccc(-c2ccccc2)cc1	0	140*	.
COc1ccc(Cl)cc1N(CC(=O)Nc1cc(Cl)ccc1Cl)S(C)(=O)=O	.	1	-1
C[C@@H]1CN([C@H](C)CO)C(=O)c2cccc(NS(=O)(=O)c3cccs3)c2O[C@H]1CN(C)Cc1ccc(C(=O)Nc2ccccc2N)cc1	1	44	.
C[C@H]1CN([C@@H](C)CO)C(=O)c2cccc(NC(=O)CCCCCC(=O)Nc3ccccc3N)c2O[C@H]1CN(C)CC1CCCCC1	2	52	.
COC(=O)C(Cc1c[nH]c2ccccc12)NS(=O)(=O)c1ccc(CNC(=O)c2ccccc2)s1 (stereo not drawn)	0	115*	.
C[C@H](CO)N1C[C@H](C)[C@H](CN(C)Cc2ccc(C(F)(F)F)cc2)Oc2ccc(NS(=O)(=O)c3ccccc3)cc2C1=O	-3	29	.
C[C@H](CO)N1C[C@H](C)[C@H](CN(C)Cc2ccc(-c3ccccc3)cc2)Oc2c(NC(=O)Nc3ccc(C(F)(F)F)cc3)cccc2C1=O	-2	82*	.
CC12CC3(C)CC(C)(C1)CC(C(=O)NC(=S)NC(C)(C)C)(C2)C3	0	35	.
Cc1ccc(-c2cc3ccccn3c2C(=O)CSc2nnc(C)s2)cc1	0	3	-3
C[C@H]1CN([C@@H](C)CO)C(=O)c2cccc(NS(=O)(=O)c3ccc(F)cc3)c2O[C@H]1CN(C)Cc1ccc(Cl)c(Cl)c1	-1	24	.
O=C(CSc1ccccn1)Nc1ccc(Oc2ccccc2)cc1	1	-5	2
SMILES	PD-1 reversal	NOMO-1 viab	STK33 inh
COC(=O)c1c(N)n(CCc2ccccc2)c2nc3ccccc3nc12	-1	32	.
O=C(NCc1ccco1)c1cc(-c2cccnc2)nc2ccc(Br)cc12	.	35	-1
O=[N+]([O-])c1nn(-c2ccccc2)n(O)c1=NC1CCN(Cc2ccccc2)CC1	.	114*	-3
C[C@H]1CN([C@@H](C)CO)C(=O)c2cccc(NC(=O)Nc3ccc(F)cc3)c2O[C@H]1CN(C)C(=O)Nc1cccc2ccccc12	-2	-4	.
COC(=O)c1ccc(NC(=O)CSc2nnc(C)s2)cc1	2	19	6
COc1cccc(NC(=O)CSc2nc(N)c(-c3ccccc3)c(=O)[nH]2)c1	0	-12	4
COc1ccc(CN(C)C[C@H]2Oc3ccc(NS(=O)(=O)c4ccc(C)cc4)cc3CC(=O)N([C@@H](C)CO)C[C@@H]2C)cc1	.	47	.
Nc1nnc(SCC(=O)Nc2ccc(I)cc2)s1	0	10	0
CCC(Sc1nc2ccccc2o1)C(=O)Nc1cccc2ccccc12 (stereo not drawn)	1	14	3
C[C@@H]1CN([C@H](C)CO)C(=O)Cc2cc(NC(=O)Cc3cn(C)c4ccccc34)ccc2O[C@@H]1CN(C)Cc1ccc(Cl)c(Cl)c1	-3	95*	1
C[C@@H]1CN([C@H](C)CO)C(=O)Cc2cc(NC(=O)Nc3cccc4ccccc34)ccc2O[C@H]1CN(C)Cc1ccc(C(=O)O)cc1	2	1	-7
N#CC1=C(N)C(C#N)(C#N)C2(C(=O)N(Cc3ccccc3)c3ccccc32)C2CCCC=C12 (stereo not drawn)	-6	22	.
O[C@]12CO[C@H](c3ccc4c(c3)OCO4)[C@H]1CO[C@@H]2c1ccc2c(c1)OCO2	2	-8	1
C[C@@H]1CN([C@H](C)CO)C(=O)c2cc(NC(=O)Nc3ccc(F)cc3)ccc2O[C@H]1CN(C)Cc1ccc(Oc2ccccc2)cc1	-3	71	3
CNCCNS(=O)(=O)c1cccc2cnccc12	-1	14	22*
CCC(=O)Nc1nonc1-c1nc2ccccc2n1Cc1cc(OC)ccc1C	-4	130*	6
COC(=O)c1ccc(NC(=O)CN(C)S(=O)(=O)c2cc(Cl)ccc2Cl)cc1	1	-17	-4
C[C@@H]1CN([C@@H](C)CO)C(=O)c2cc(NS(=O)(=O)c3ccc(Cl)cc3)ccc2O[C@H]1CN(C)Cc1ccccc1	.	28	.
C[C@H]1CN([C@@H](C)CO)C(=O)c2cccc(NC(=O)CCCCCC(=O)Nc3ccccc3N)c2O[C@H]1CN(C)S(=O)(=O)c1ccc(Cl)cc1	0	115*	.
CSc1ccc2c(c1)C(N1CCN(C)CC1)Cc1ccccc1S2 (stereo not drawn)	-1	143*!	0
